High-throughput results deposited in PubChem by several laboratories.
Cardio protect – myocardial damage modulation in H9c2 cells | H9c2 cardiomyocytes, H2O2 injury protection, ATPLite, 2 h | protection from H2O2 cell death, % at 20 µM | 360,000 tested, 0.63% active;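 active = compounds giving at least 50% protection of heart cells from peroxide-induced death in the single-dose screen, raw or plate-pattern-corrected value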;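 also: 0% = DMSO wells with peroxide and 100% = DMSO wells without peroxide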
ABHD5 PLIN5 PPI – blocks binding of human ABHD5 to perilipin-5. Q00G26+Q8WTS1. Split G. princeps luciferase complementation, luminescence, 4 h. inhibition, % at 4 µM. 360,000 tested, 0.78% active;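 active = inhibition above the mean inhibition across every tested compound plus 3 SD, cut at about 22% in these data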;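 also: 0% = DMSO only wells and the 100% control is not disclosed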
Myeloid diff 2 – myeloid differentiation induction; ER-HoxA9 myeloid progenitors, lysozyme-GFP differentiation, flow cytometry; calls only at 10 µM; 360,000 tested, 1% active; AID 624256;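 active = normalized GFP-positive differentiation at or above the plate's own cutoff, the solvent-only control mean plus 3 SD; inconclusive = no clear call, values can overlap the other calls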;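 also: cells exposed to compound for four days before flow analysis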
Rtt109 HAT inh – blocks Candida albicans Rtt109/Vps75 acetyltransferase activity; purified Rtt109/Vps75, ThioGlo CoA-SH fluorescence, 4 h; 330,000 tested, 0.16% active; Q5AAJ8; inhibition, % at 34.9 µM;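 active = inhibition of at least 50% in every replicate; inconclusive = best replicate reaches 50% inhibition but some replicates fall short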
Target sequence (Q5AAJ8 whole entry, looked up): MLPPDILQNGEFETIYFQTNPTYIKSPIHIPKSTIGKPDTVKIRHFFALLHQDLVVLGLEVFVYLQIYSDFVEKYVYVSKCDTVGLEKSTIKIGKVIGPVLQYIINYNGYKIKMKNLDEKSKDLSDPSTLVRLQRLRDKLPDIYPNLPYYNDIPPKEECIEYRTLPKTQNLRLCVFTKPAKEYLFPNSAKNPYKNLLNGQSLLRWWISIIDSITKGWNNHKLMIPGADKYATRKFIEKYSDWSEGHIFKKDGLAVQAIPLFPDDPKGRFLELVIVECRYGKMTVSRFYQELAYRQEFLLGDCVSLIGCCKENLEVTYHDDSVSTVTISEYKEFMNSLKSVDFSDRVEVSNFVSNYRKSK
DAGLB inhibitor – blocks human DAGLB lipase activity | Q8NCG7 | HEK293T DAGLB membrane lysate, EnzChek fluorogenic substrate | inhibition, % at 5.17 µM | 340,000 tested, 0.059% active; in the data active = inhibition above about 34%;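 also: 0% = enzyme with vehicle and 100% = wells lacking enzyme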
HGIII-sPLA2 inh – Blocks human group III sPLA2 activity; Q9NZ20; QFRET BODIPY PC-A2 liposome hydrolysis, fluorescence; inhibition, % at 12.2 µM; 370,000 tested, 0.56% active;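 active = inhibition above mean plus 3 SD of compounds lying within the high and low control bounds, cut at about 19% in these data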;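 also: 0% = median of test compound wells and 100% = no enzyme DMSO wells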
sPLA2 confirm – human GIII-sPLA2 inhibition, confirmation; shares compounds with HGIII-sPLA2 inh; recombinant hGIII-sPLA2, BODIPY PC-A2 QFRET fluorescence; inhibition, % at 12.2 µM; 2,000 tested, 34% active;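 active = mean inhibition across triplicates above the hit cutoff set in the earlier primary screen, cut at about 19% in these data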;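 also: 0% = enzyme with DMSO and 100% = DMSO wells lacking enzyme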
BODIPY interf – optically interferes with 535nm fluorescence in sPLA2 counter-screen. shares compounds with HGIII-sPLA2 inh. BODIPY FL product fluorescence interference, QFRET. inhibition, % at 12.2 µM. 2,000 tested, 8.5% active. AID 743282;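 active = average inhibition above the solvent-only control mean plus 3 SD, cut at about 6% in these data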;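 also: 0% = DMSO with substrate plus product and 100% = DMSO with substrate alone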
BODIPY interf DR – counter-screen for HGIII-sPLA2 inhibitors: 535nm fluorescence interference, dose response | shares compounds with HGIII-sPLA2 inh | IC50, µM | 240 tested, under 10 active | BODIPY FL product fluorescence interference, cell-free;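 active = IC50 at or below 10 µM; inactive = IC50 above 10 µM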
Starred values were filed as active, the others as inactive; i = inactive; u = inconclusive; x = no result given. Compounds with a hit are over-represented: about 2.9% of the library has one in this group of screens.

SMILES	Cardio protect	ABHD5 PLIN5 PPI	Myeloid diff 2	Rtt109 HAT inh	DAGLB inhibitor	HGIII-sPLA2 inh	sPLA2 confirm	BODIPY interf	others
COC(=O)c1c(C)oc(C)c1S(=O)(=O)N1CCCC1	3	-5	i	-4	0	-1	x	x
CCOC(=O)c1cc(C#N)c(SCC(=O)c2cc(C#N)c(SC)nc2C)nc1C	-11	-10	i	-2	-3	20*	-11	-3
C[n+]1cc2c3c(ccc2c2ccc4cc5c(cc4c21)OCO5)OCO3	x	x	x	x	x	48*	46*	-3	BODIPY interf DR=>122
O=C1CC(Sc2nnc(-c3ccccc3O)o2)C(=O)N1c1ccccc1 (stereo unspecified)	-21	16	i	u	0	5	x	x
COc1ccc(/C=C2\SC(=O)N(CC(=O)NNC(=O)c3ccccc3O)C2=O)cc1OC	11	7	i	-3	2	21*	17	2
Nc1ccc2c(c1)C(=O)c1cc([N+](=O)[O-])ccc1-2	0	0	i	-1	12	29*	8	4
COc1cccc(/C=C/C(=O)OCC(=O)c2ccc3c(c2)NC(=O)CO3)c1	1	-5	i	6	3	-7	x	x
CCc1nc2ccc(C(=O)NCc3ccc(OC)cc3)cn2c1N(CCC(C)C)CCN(C)C	6	-3	i	x	x	-6	x	x
Cc1ccc(-n2c(-c3ccccc3)c[nH]c2=S)cc1	-12	-12	i	15	1	20*	27*	2
C=CCN1C(=O)c2ccc(C(=O)OCC(=O)Nc3ccccc3OC)cc2C1=O	8	-1	i	2	-2	20*	-2	-4
COC(=O)c1ccc(NC(=O)CNCc2ccncc2)cc1	5	2	i	-7	0	21*	3	-5
Cc1ccc(N=Cc2ccccc2O)cc1Cl	4	11	i	5	0	1	x	x
COc1ccccc1NC(=S)NC(C)C(c1cccs1)N1CCOCC1 (stereo unspecified)	2	7	i	-3	0	25*	8	-11
CCCNC(=S)Nc1ccc(CC(=O)OC)cc1	-1	0	i	-12	1	24*	8	-5
O=C(O)CCn1c(=O)c2ccccc2c2ccccc2c1=O	4	0	i	-6	-3	8	x	x
Cc1ccc(S(=O)(=O)NCCC(=O)NCCCSc2ccccc2)cc1	-9	10	i	6	-2	-7	x	x
Cc1cc(C)nc(Nc2ncc(O)n2-c2ccc(C)c(C)c2)n1	0	5	i	3	-1	-5	x	x
O=C(COC(=O)CCc1ccccc1)Nc1cc(S(=O)(=O)N2CCOCC2)ccc1N1CCCC1	1	0	i	-1	1	-10	x	x
COc1ccc(CCNC(=O)Nc2nc(C(N)C3CCCCC3)cs2)cc1OC (stereo unspecified)	20	4	i	x	x	22*	5	-22
COC(=O)Cc1ccc(OC(=O)CCS(=O)(=O)c2ccc(C)cc2)cc1	2	4	i	-2	-1	-4	x	x
COC(=O)N1[C@H](Cc2ccccc2)C=C[C@]1(C)C(=O)O	11	5	i	7	-12	4	x	x
Cc1cc(NC(=O)C(C)C)ncc1NC(=O)c1ccco1	2	4	i	-1	-1	20*	6	-3
CCCn1c(NC(=O)CCNC(=O)c2ccccc2Cl)nc2ccccc21	-5	1	i	4	2	-2	x	x
CCCC(=O)NC(=S)Nc1nc(-c2ccc(OC)cc2)cs1	-2	-2	u	4	-9	23*	24*	-1
CN(C)C(=O)NC1c2ccccc2-c2ccccc21	1	-4	i	3	-1	-1	x	x
SMILES	Cardio protect	ABHD5 PLIN5 PPI	Myeloid diff 2	Rtt109 HAT inh	DAGLB inhibitor	HGIII-sPLA2 inh	sPLA2 confirm	BODIPY interf	others
C[C@@H]1CCN(C2CC2)S(=O)(=O)c2ccc(N3CCC[C@@H]3C)cc2O1	x	x	x	x	x	-4	x	x
COc1ccc(C(=O)NCc2nnc(SCC(=O)Nc3cccc(F)c3)o2)cc1	0	2	i	0	1	2	x	x
CSc1nnc(-c2nnc(SC)n2-c2ccccc2)n1-c1ccccc1	8	8	i	27	-2	2	x	x
CC(C)Cn1c(-c2ccc(Br)cc2)c[nH]c1=S	-15	-22	i	-4	0	28*	37*	6
Cc1cc(C(=O)N2CCC2(C)C(=O)NS(=O)(=O)c2ccc(F)cc2F)nn1C (stereo unspecified)	3	4	i	x	x	-4	x	x
CCNc1ccc(S(=O)(=O)N(C)C)cc1NCC(=O)Nc1ccccc1F	0	-3	i	5	5	3	x	x
CN(C)S(=O)(=O)c1ccc(Cl)c(C(=O)NCCNC(=O)c2cc(S(=O)(=O)N(C)C)ccc2Cl)c1	-2	-2	i	-5	0	21*	-2	-12
CC1=NN(c2ccccc2)C(=O)/C1=C/C=C/c1ccc(N(C)C)cc1	-22	2	i	1	17	23*	44*	9.7*
CC(C)c1cc(C(=O)NNC(=S)NCc2ccco2)c(O)c(C(C)C)c1	-14	-13	i	6	0	51*	57*	4	BODIPY interf DR=>122
Cc1ccc(C2=NN(CCC#N)C(=O)CO2)cc1	0	0	i	6	-4	0	x	x
O=C(CN1CCN(C2CCCCC2)CC1)NCCC1=CCCCC1	2	-5	i	-4	1	20*	4	-19
COc1c(O)c(O)c2oc(-c3ccccc3)cc(=O)c2c1OC	-1	-6	i	14	24	32*	13	-11
O=C(/C=C/c1cccs1)N1CCC2(CC1)Oc1ccc(F)cc1C(=O)C21CC(c2ccc(Cl)cc2)=NO1 (stereo unspecified)	6	-8	i	9	-4	0	x	x
S=c1[nH]cc(-c2ccccc2)n1-c1ccccc1	5	-11	i	1	2	19	x	x
O=C(Cn1nc2ccccc2n1)N/N=C/c1cc([N+](=O)[O-])ccc1O	43	6	i	12	10	-12	x	x
CC1(C)CC(=Cc2cc(O)ccc2[N+](=O)[O-])C(=O)c2ccccc21	-19	0	i	x	-3	x	x	x
O=C(NCc1cccnc1)c1ccccc1[N+](=O)[O-]	23	-3	i	15	-1	25*	-2	-3
